Compound activity from PubChem BioAssay.
CYP2C9 inhib: blockers of cytochrome P450 2C9 activity – biochemical, luminescence, ADME assay, primary screen | CYP2C9 Supersomes, luciferin-H conversion | inhibition, % at 5 µM | AID 777, 2007 | P11712 | 96,000 compounds, 20% hits;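 active = blocking of liver enzyme CYP2C9 beyond about 50% at 5 µM, limit read from the data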
CYP2C9 act: human CYP2C9 activators, primary screen, biochemical, luminescence; Cytochrome P450 2C9 (Homo sapiens), P11712; recombinant CYP2C9, luciferin-H conversion; active compounds read high; factor 1 = untreated enzyme, 0 = blocked; activation factor at 5 µM; 96,000 compounds, 1.4% hits; AID 1024, 2008;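 active = activation factor of 2 or more for CYP2C9 at a 5 µM dose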;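 also: 0 = sulfaphenazole-blocked wells and 1 = vehicle-only wells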
Cav3 T inh: Cav3.2 calcium influx blockers – cell-based, Fluo-4 calcium fluorescence, FDSS, MLSMR library, primary screen. 100,000 compounds, 4% hits. Cav3.2-expressing cells; active compounds read low. AID 449739, 2010. B-score at 10 µM. Voltage-dependent T-type calcium channel subunit alpha-1H (Homo sapiens), O95180;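 active = single-dose well whose peak fluorescence ratio is a statistical outlier from its plate by either plate-standardised score or position-corrected B-score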
CYP2C19 act: human CYP2C19 activators, primary screen, biochemical, luminescence; Cytochrome P450 2C19 (Homo sapiens), P33261; recombinant CYP2C19, luciferin-H EGE luminescence; active compounds read high; 0 = fully inhibited enzyme, 1 = untreated enzyme; activation factor at 5 µM; 96,000 tested, under 10 active;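 active = activation factor of at least 2 at 5 µM in the primary screen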;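 also: 0 = wells with 2.5 mM tranylcypromine and 1 = vehicle-only wells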
Target sequence (P33261 whole entry, looked up): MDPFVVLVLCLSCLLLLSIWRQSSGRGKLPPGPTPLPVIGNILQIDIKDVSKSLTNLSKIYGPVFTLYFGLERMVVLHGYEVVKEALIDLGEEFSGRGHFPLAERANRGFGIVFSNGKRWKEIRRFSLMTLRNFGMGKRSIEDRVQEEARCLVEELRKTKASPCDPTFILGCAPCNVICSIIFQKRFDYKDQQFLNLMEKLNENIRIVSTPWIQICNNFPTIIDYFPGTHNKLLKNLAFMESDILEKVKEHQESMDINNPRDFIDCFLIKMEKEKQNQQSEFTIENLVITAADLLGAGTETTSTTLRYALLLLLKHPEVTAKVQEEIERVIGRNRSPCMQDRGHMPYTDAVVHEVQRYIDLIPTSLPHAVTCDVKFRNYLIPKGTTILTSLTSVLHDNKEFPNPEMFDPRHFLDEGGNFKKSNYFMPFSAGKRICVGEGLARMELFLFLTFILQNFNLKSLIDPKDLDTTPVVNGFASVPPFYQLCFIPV
CYP2C19 inh: blockers of cytochrome P450 2C19 activity – biochemical, luminescence, ADME assay, primary screen. P33261. CYP2C19 Supersomes, luciferin-H EGE luminescence, 30 min. inhibition, % at 5 µM. 96,000 compounds, 21% hits;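 active = CYP2C19 inhibition above a set limit at 5 µM in the primary screen, cut at about 50% in these data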;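 also: plate controls were negative control wells for no effect and 2.5 mM tranylcypromine positive control for full effect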
* hit, by the source's call; . = no result shown. Shown are actives, neighbours in structure and some others; about 27% of the full set was active somewhere.

SMILES	CYP2C9 inhib	CYP2C9 act	Cav3 T inh	CYP2C19 act	CYP2C19 inh
Cc1ccc(C2c3c(oc4ccccc4c3=O)C(=O)N2c2nnc(C(C)C)s2)o1 (stereo not given)	13	0.9	0.047	1.1	-5
CCSc1nnc(NC(=O)CSc2nnc(-c3c[nH]c4ccccc34)n2CC)s1	33	0.7	1.3	0.8	19
CC(C)(C)c1cc(CCC(=O)N2CCNCC2)c(C(C)(C)C)cc1O	74*	0.3	-2	0.9	6
CCCn1c(=O)[nH]c(=O)c2c1nc(-c1ccccc1)n2CCN1CCOCC1	-11	1.1	0.64	1.2	-17
O=C(c1ccc(Cl)c(Cl)c1)N1CCC(=O)N(C(CO)Cc2ccccc2)CC1 (stereo not given)	.	.	0.19	.	.
CCn1c(C2CC(=O)N(Cc3ccccc3)C2)nc2ccccc21 (stereo not given)	45	0.5	0.86	0.5	53*
Cc1ccc(S(=O)(=O)c2c(N)n(NC(=O)c3ccccc3C)c3nc4ccccc4nc23)cc1	37	0.6	.	0.7	33
COc1ccc(CC(=O)Nc2cc(C)on2)cc1	2	1	1.3	0.7	26
CCCS(=O)(=O)N1CCCC(C(=O)N2CCN(C(=O)OCC)CC2)C1 (stereo not given)	-4	1	0.5	1.1	-12
Cn1c(SCC(=O)NCc2cccs2)nnc1-c1cccs1	-14	1.1	0.9	1.2	-16
N#Cc1ccc(COC(=O)c2ccc3c(=O)[nH]c(CN4CCOCC4)nc3c2)cc1	0	1	-0.15	1.1	-14
O=C(N/C(=C\c1cccc([N+](=O)[O-])c1)C(=O)N1CCCCC1)c1cccs1	0	1	0.82	1.1	-7
CN(CC(=O)Nn1cnnc1)S(=O)(=O)c1cc(Cl)ccc1Cl	87*	0.1	0.013	0.2	81*
COc1ccc(-c2nnn(CC(=O)c3ccccc3)n2)cc1OC	-61	1.6	0.26	0.4	59*
CCOC(=O)C1=C(c2ccccc2)OC(N)=C(C#N)C1c1ccco1 (stereo not given)	16	0.8	-1.4	0.8	25
O=C(COC(=O)c1ccccc1C(=O)N1CCN(c2ccc(F)cc2)CC1)NCc1ccccc1	86*	0.1	-1	0.2	82*
CCOc1ccc(Nc2c3c(nc4ncnn24)CC(C)CC3)cc1 (stereo not given)	37	0.6	-0.14	0.5	52*
Cc1ccc(C(=O)CC2(O)C(=O)N(C)c3ccc(Br)cc32)c(C)c1 (stereo not given)	55*	0.4	-3.5	0.4	62*
NC1=NS(=O)(=O)NC1c1cccc(Cl)c1 (stereo not given)	-6	1.1	0.052	1.1	-9
CCC(=O)Nc1cccc(-c2cnc3ccccc3n2)c1	-15	1.1	0.65	0.5	51*
Cc1cccc(OCc2nnc(SCC(=O)N3c4ccccc4CC3C)n2C)c1C (stereo not given)	.	.	-3	.	.
CC(=O)CCCCn1cnc2c1c(=O)n(C)c(=O)n2C	.	.	0.6	.	.
Cc1ccc2[nH]c(=O)c3cc(C(=O)N(CCCOC(C)C)Cc4ccco4)sc3c2c1	58*	0.4	-1	0.6	37
COc1ccc(OC)c(C(=O)CSc2nc3ccccc3n2CC(=O)NC(C)(C)C)c1	87*	0.1	-0.45	0.7	26
COc1ccc(-c2nnc(CSc3nc4ccccc4c(=O)n3CC(C)C)o2)cc1OC	97*	0	-2.1	0.1	92*
SMILES	CYP2C9 inhib	CYP2C9 act	Cav3 T inh	CYP2C19 act	CYP2C19 inh
COc1ccc(C(=O)NC2CCSC2=O)cc1 (stereo not given)	.	.	0.97	.	.
O=C(CSc1nnc(C2COc3ccccc3O2)o1)N1CCCc2ccccc21 (stereo not given)	46	0.5	-10*	0.6	40
CCCC1=C(C(=O)OCC)C(c2cc(Cl)cc(OC)c2OCc2ccccc2)NC(=O)N1 (stereo not given)	64*	0.4	-2.7	0.5	50*
CCOc1ccc(N(CC)C(=O)COc2cc(=O)n(CC)c3ccccc23)cc1	94*	0.1	-1	0.3	70*
CCOc1cc(C)c(Cl)cc1S(=O)(=O)n1cnc2ccccc21	0	1	-5.7*	0.7	25
CN(C)/C=C(\C#N)C(=O)c1cccc(Oc2ccc(Br)cc2)c1	29	0.7	-4.2*	0.1	92*
COc1cc(NC(=O)C2CC(=O)NC3=C2C(=O)CCC3)cc(OC)c1 (stereo not given)	16	0.8	0.038	1	-4
O=c1[nH]nc(Sc2ncnc3sccc23)n1CCc1ccccc1	25	0.8	.	0.2	80*
Cc1cc(C)cc(NC(=O)CSc2nnc(Cc3cccn3C)n2-c2ccc(F)cc2)c1	10	0.9	-13*	1	0
CCn1c(CC(=O)Nc2ccccc2F)nnc1SCC(=O)N1CCN(c2ccccc2)CC1	44	0.6	1	0.9	14
O=C(CSC1=NCCN1)C1COc2ccccc2O1 (stereo not given)	67*	0.3	0.45	0.4	61*
O=C(Nc1ccccc1)O/N=C/c1ccccc1Cl	28	0.7	-1.5	0.6	40
CCCCC(=O)Nc1ccc(C(=O)Nc2ccc3c(c2)OCO3)cc1	41	0.6	0.42	0.7	28
O=C(CC(=O)NCc1cccnc1)NCc1cccnc1	3	1	0.12	0.8	15
CCN(CC(=O)NCc1cccs1)c1ccc(S(=O)(=O)N2CCOCC2)cn1	57*	0.4	0.84	1	-5
Cc1cc(C)c(S(=O)(=O)N(CC(=O)N2CCCC2)C2CCCCC2)c(C)c1	58*	0.4	-1.8	0.7	28
O=C(CCCn1c(SCC(=O)c2ccc(O)c(O)c2)nc2ccccc2c1=O)NCC1CCCO1 (stereo not given)	96*	0	1.7	0.5	55*
CC(=O)N=c1sccn1CC(=O)c1ccc([N+](=O)[O-])cc1	14	0.9	0.59	0.8	24
Cc1ccc(-c2nnn(CC(=O)N(CC(=O)NCc3ccccc3)c3cccc(C)c3C)n2)o1	78*	0.2	-3.5	0.6	41
COC(=O)c1cccnc1-n1c(=O)c2cccnc2n(Cc2ccc(Cl)cc2)c1=O	30	0.7	-0.12	0.4	59*
O=C(OCC(=O)N1CCC(Cc2ccccc2)CC1)c1ccc[nH]c1=O	14	0.9	0.46	1	1
Cc1sc2ncnc(Oc3ccc(-n4ccnc4)cc3)c2c1C	99*	0	-2.2	0	100*
Oc1ccccc1-c1nc(NCCN2CCOCC2)c2ccccc2n1	97*	0	1.5	0.1	89*
O=C(CCc1nc(-c2ccccc2F)no1)NC1CCN(Cc2ccccc2)CC1	35	0.7	1.4	1.1	-10
